Assay results taken from PubChem BioAssay (NCI).
About 83,000 compounds went through this panel and 20% of them were active in at least one assay; those are over-represented in the sample as a whole.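 Assay: single dose, 48 h. Readout: percent growth (0 = no net growth; negative = cell death). Active: <10.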 The source made the active and inactive calls.

Legend:
Assay in all cases: NCI-60 one-dose screen, 48 h (100 = growth as untreated, 0 = no growth, -100 = all killed)
Conditions in all cases: 10 µM
DU-145 prostate = system: DU-145 prostate
K-562 leukemia = system: K-562 leukemia
MALME-3M melanoma = system: MALME-3M melanoma
MDA-MB-231 breast = system: MDA-MB-231 breast
RXF 393 renal = system: RXF 393 renal
SF-268 CNS = system: SF-268 CNS
SF-295 CNS = system: SF-295 CNS
SF-539 CNS = system: SF-539 CNS
UACC-257 melanoma = system: UACC-257 melanoma
M14 melanoma = system: M14 melanoma

Measured: growth

COC(=O)c1ccc(C(C)C)cc1
inactive: DU-145 prostate 105% | K-562 leukemia 116% | MALME-3M melanoma 99.9% | MDA-MB-231 breast 113% | RXF 393 renal 122% | SF-268 CNS 101% | SF-295 CNS 100% | SF-539 CNS 102% | UACC-257 melanoma 90.9% | M14 melanoma 88.6%

NC(C(=O)O)c1ccc([N+](=O)[O-])cc1 (stereo not given)
inactive: DU-145 prostate 109% | K-562 leukemia 113% | MALME-3M melanoma 121% | MDA-MB-231 breast 90.2% | RXF 393 renal 118% | SF-268 CNS 105% | SF-295 CNS 104% | SF-539 CNS 89.3% | UACC-257 melanoma 111% | M14 melanoma 99%

CC1(C)/C(=C\CO)C2CCC1C2 (stereo not given)
inactive: DU-145 prostate 120% | K-562 leukemia 105% | MALME-3M melanoma 103% | MDA-MB-231 breast 112% | RXF 393 renal 113% | SF-268 CNS 111% | SF-295 CNS 120% | SF-539 CNS 109% | UACC-257 melanoma 132% | M14 melanoma 103%

CCCCC(O)c1ccccc1 (stereo not given)
inactive: DU-145 prostate 108% | K-562 leukemia 94% | MALME-3M melanoma 102% | MDA-MB-231 breast 116% | RXF 393 renal 107% | SF-268 CNS 98.6% | SF-295 CNS 104% | SF-539 CNS 106% | UACC-257 melanoma 101% | M14 melanoma 109%

COc1cccc(Sc2ccc([N+](=O)[O-])c3no[n+]([O-])c23)c1
active: K-562 leukemia 8.93% | RXF 393 renal -54%
inactive: DU-145 prostate 67.3% | MALME-3M melanoma 27.7% | MDA-MB-231 breast 74.2% | SF-268 CNS 62.6% | SF-295 CNS 95.9% | SF-539 CNS 95.4% | UACC-257 melanoma 96.7% | M14 melanoma 72.1%

N#Cc1ccc(OC(=O)Nc2ccc(Cl)c(Cl)c2)cc1
inactive: DU-145 prostate 72.3% | K-562 leukemia 44% | MALME-3M melanoma 72.9% | MDA-MB-231 breast 93% | RXF 393 renal 91.5% | SF-268 CNS 94.4% | SF-295 CNS 41.4% | SF-539 CNS 91.5% | UACC-257 melanoma 86.2% | M14 melanoma 76.6%

COc1cc(C2c3cc4c(cc3C3OC(=O)C2C3CO)OCO4)cc(OC)c1OC (stereo not given)
inactive: MALME-3M melanoma 50.3% | MDA-MB-231 breast 30.3% | RXF 393 renal 57.9% | SF-268 CNS 30.3% | UACC-257 melanoma 57% | M14 melanoma 12.1%
active: DU-145 prostate -41.5% | K-562 leukemia 8.48% | SF-295 CNS 3.2% | SF-539 CNS -7.04%

O=C(/C(=N/O)c1ccccc1)c1ccccc1
inactive: DU-145 prostate 111% | K-562 leukemia 120% | MALME-3M melanoma 82% | MDA-MB-231 breast 98.5% | RXF 393 renal 102% | SF-268 CNS 100% | SF-295 CNS 94.4% | SF-539 CNS 104% | UACC-257 melanoma 97% | M14 melanoma 108%

CCOC(=O)CSc1c([N+](=O)[O-])ncn1C
inactive: DU-145 prostate 105% | K-562 leukemia 109% | MALME-3M melanoma 80.4% | MDA-MB-231 breast 96.5% | RXF 393 renal 103% | SF-268 CNS 103% | SF-295 CNS 102% | SF-539 CNS 94.3% | UACC-257 melanoma 94.6% | M14 melanoma 94.1%

Cc1ncc(C#N)c(N)n1
inactive: DU-145 prostate 114% | K-562 leukemia 120% | MALME-3M melanoma 93.8% | MDA-MB-231 breast 98.9% | RXF 393 renal 89.6% | SF-268 CNS 107% | SF-295 CNS 98% | SF-539 CNS 105% | UACC-257 melanoma 106% | M14 melanoma 95.9%

C/C(=N/NC(N)=O)c1ccco1
inactive: DU-145 prostate 110% | K-562 leukemia 88.3% | MALME-3M melanoma 93.4% | MDA-MB-231 breast 118% | RXF 393 renal 108% | SF-268 CNS 104% | SF-295 CNS 104% | SF-539 CNS 101% | UACC-257 melanoma 83% | M14 melanoma 91.8%

C=CCNC(=O)c1ccc(OC)cc1
inactive: DU-145 prostate 124% | K-562 leukemia 105% | MALME-3M melanoma 117% | MDA-MB-231 breast 104% | RXF 393 renal 111% | SF-268 CNS 126% | SF-295 CNS 115% | SF-539 CNS 100% | UACC-257 melanoma 97.6% | M14 melanoma 100%

CC(=O)/C(Cc1ccccc1)=N/O
inactive: DU-145 prostate 115% | K-562 leukemia 85.5% | MALME-3M melanoma 104% | MDA-MB-231 breast 100% | RXF 393 renal 109% | SF-268 CNS 104% | SF-295 CNS 105% | SF-539 CNS 91.9% | UACC-257 melanoma 89.5% | M14 melanoma 94.8%

CCOc1ccc2[nH]c(=S)sc2c1
inactive: DU-145 prostate 111% | K-562 leukemia 90.8% | MALME-3M melanoma 97.8% | MDA-MB-231 breast 104% | RXF 393 renal 116% | SF-268 CNS 103% | SF-295 CNS 111% | SF-539 CNS 106% | UACC-257 melanoma 104% | M14 melanoma 99%

CCOC(=O)c1cc2cccc(OC)c2oc1=O
inactive: DU-145 prostate 123% | K-562 leukemia 99% | MALME-3M melanoma 115% | MDA-MB-231 breast 107% | RXF 393 renal 122% | SF-268 CNS 111% | SF-295 CNS 130% | SF-539 CNS 107% | UACC-257 melanoma 98.2% | M14 melanoma 99.4%

CC1Cc2ccccc2O1 (stereo not given)
inactive: DU-145 prostate 124% | K-562 leukemia 117% | MALME-3M melanoma 126% | MDA-MB-231 breast 115% | RXF 393 renal 118% | SF-268 CNS 113% | SF-295 CNS 104% | SF-539 CNS 100% | UACC-257 melanoma 112% | M14 melanoma 107%

COC(=O)C(O)c1ccccc1 (stereo not given)
inactive: DU-145 prostate 114% | K-562 leukemia 101% | MALME-3M melanoma 134% | MDA-MB-231 breast 91% | RXF 393 renal 111% | SF-268 CNS 102% | SF-295 CNS 139% | SF-539 CNS 98% | UACC-257 melanoma 116% | M14 melanoma 105%

O=C(O)/C=C/c1ccc2c(c1)CCC2
inactive: DU-145 prostate 118% | K-562 leukemia 86.9% | MALME-3M melanoma 121% | MDA-MB-231 breast 118% | RXF 393 renal 106% | SF-268 CNS 116% | SF-295 CNS 98.9% | SF-539 CNS 106% | UACC-257 melanoma 97.8% | M14 melanoma 106%

OCC(O)C(O)C(O)C(O)/C=N/O (stereo not given)
inactive: DU-145 prostate 108% | K-562 leukemia 111% | MALME-3M melanoma 110% | MDA-MB-231 breast 97.5% | RXF 393 renal 98.9% | SF-268 CNS 98% | SF-295 CNS 105% | SF-539 CNS 106% | UACC-257 melanoma 62.3% | M14 melanoma 94.7%

CC(=O)c1ccc(C)c(N)c1
inactive: DU-145 prostate 110% | K-562 leukemia 102% | MALME-3M melanoma 107% | MDA-MB-231 breast 115% | RXF 393 renal 111% | SF-268 CNS 100% | SF-295 CNS 101% | SF-539 CNS 101% | UACC-257 melanoma 102% | M14 melanoma 92.5%

CCOC(=O)/C(=C/c1ccc(OC)cc1)N(CC)CC
inactive: DU-145 prostate 102% | K-562 leukemia 102% | MALME-3M melanoma 108% | MDA-MB-231 breast 107% | RXF 393 renal 107% | SF-268 CNS 100% | SF-295 CNS 101% | SF-539 CNS 108% | UACC-257 melanoma 103% | M14 melanoma 107%

CC(=O)OCC(=O)[C@@]1(O)CC[C@H]2[C@@H]3CC[C@@H]4C[C@H](O)CC[C@]4(C)[C@H]3C(=O)C[C@@]21C
inactive: DU-145 prostate 120% | K-562 leukemia 101% | MALME-3M melanoma 143% | MDA-MB-231 breast 103% | RXF 393 renal 94.8% | SF-268 CNS 102% | SF-295 CNS 104% | SF-539 CNS 100% | UACC-257 melanoma 101% | M14 melanoma 110%

CC(C)CCOC(=O)c1ccccc1
inactive: DU-145 prostate 108% | K-562 leukemia 102% | MALME-3M melanoma 96.9% | MDA-MB-231 breast 104% | RXF 393 renal 119% | SF-268 CNS 102% | SF-295 CNS 100% | SF-539 CNS 98.8% | UACC-257 melanoma 101% | M14 melanoma 100%

O=C(O)C(Cc1ccccc1)C(=O)O
inactive: DU-145 prostate 113% | K-562 leukemia 108% | MALME-3M melanoma 115% | MDA-MB-231 breast 104% | RXF 393 renal 104% | SF-268 CNS 110% | SF-295 CNS 98.1% | SF-539 CNS 102% | UACC-257 melanoma 108% | M14 melanoma 104%

Cc1cc(=O)cc(C)n1-c1ccccc1
inactive: DU-145 prostate 121% | K-562 leukemia 105% | MALME-3M melanoma 99.3% | MDA-MB-231 breast 106% | RXF 393 renal 104% | SF-268 CNS 109% | SF-295 CNS 96.3% | SF-539 CNS 102% | UACC-257 melanoma 106% | M14 melanoma 101%

COc1ccc(C)cc1OC
inactive: DU-145 prostate 99.6% | K-562 leukemia 92.9% | MALME-3M melanoma 97% | MDA-MB-231 breast 107% | RXF 393 renal 117% | SF-268 CNS 98.4% | SF-295 CNS 95.7% | SF-539 CNS 109% | UACC-257 melanoma 93.9% | M14 melanoma 115%

CCCCOC(OCCCC)c1ccccc1
inactive: DU-145 prostate 112% | K-562 leukemia 107% | MALME-3M melanoma 132% | MDA-MB-231 breast 112% | RXF 393 renal 128% | SF-268 CNS 96.5% | SF-295 CNS 111% | SF-539 CNS 91.8% | UACC-257 melanoma 109% | M14 melanoma 113%

Cc1cccc([N+](=O)[O-])c1Cl
inactive: DU-145 prostate 105% | K-562 leukemia 119% | MALME-3M melanoma 109% | MDA-MB-231 breast 113% | RXF 393 renal 103% | SF-268 CNS 101% | SF-295 CNS 104% | SF-539 CNS 105% | UACC-257 melanoma 105% | M14 melanoma 106%
